Several values for one entry are separate records, joined by “and”; a condition that tells them apart may be missing. Identical values can stand only once. Inconclusive results are not listed. A call without a number means that no potency is given here. Some structures have more than one record in an assay (separate samples or runs), and their calls can disagree. Activity calls are given as the source filed them. Unless noted, calls follow the shape of the dose curve; as a rule, active = well fitted curve in the direction sought with a large enough effect in the repeat runs; inconclusive = weak or mixed curves; inactive = no such curve, though single readings can be large; an effect the other way counts as inactive or inconclusive.
How the values were obtained:
[1] = qHTS assay to identify small molecule that activate the aryl hydrocarbon receptor (AhR) signaling pathway - cell viability counter screen (AID 743086); conditions: HepG2-AhR-luc viability, CellTiter-Fluor, 24 h; series mostly up to 70.3 µM; also: nearly all actives have a fitted effect of over 45% in size; also: potency is read from the fitted curve at half-maximal effect
Procedure, shortened: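 HepG2-AhR-luc (HG2L7.5c1) cells, 4000/well, treated 24 h at 37 C with compound; viability measured as CellTiter-Fluor fluorescence after 30 min in the same wells as the luciferase read.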

[2] = target: Peroxisome proliferator-activated receptor gamma (Homo sapiens) (UniProt P37231); experiment: qHTS assay to identify small molecule agonists of the peroxisome proliferator-activated receptor gamma (PPARg) signaling pathway (AID 743094; active = well fitted activation curve with a large enough effect in the signal ratio in the repeat runs, not every such curve was filed as active; the % refers to the signal ratio; also: potency is read from the fitted curve at half-maximal effect); conditions: HEK293H PPARg-UAS-bla, beta-lactamase FRET ratio, 17 h; series mostly up to 57 µM
Procedure, shortened: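 Agonist activity was taken from a beta-lactamase reporter (FRET substrate, 1 h at room temperature) in HEK293H cells carrying a PPARg UAS-bla construct. Compounds in DMSO were incubated 17 h at 37C after a 5 h cell pre-incubation.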

[3] = target: Peroxisome proliferator-activated receptor gamma (Homo sapiens) (UniProt P37231); experiment: qHTS assay to identify small molecule antagonists of the peroxisome proliferator-activated receptor gamma (PPARg) signaling pathway (AID 743191; calls by dose curve; also: nearly all actives have a fitted effect of over 30% in size; also: potency is read from the fitted curve at half-maximal effect); conditions: HEK293H PPARg-UAS-bla, beta-lactamase ratio, antagonist, 17 h; series mostly up to 62.6 µM
Procedure, shortened: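 GeneBLAzer PPARg UAS-bla HEK293H cells, 5 h post-plating, exposed to compounds 17 h at 37C. LiveBLAzer B/G FRET substrate added for 1 h at room temperature; beta-lactamase reporter read by fluorescence intensity.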

[4] = qHTS assay for small molecule agonists of the antioxidant response element (ARE) signaling pathway (AID 743202; active = well fitted activation curve with a large enough effect in the signal ratio in the repeat runs, not every such curve was filed as active; the % refers to the signal ratio; also: potency is read from the fitted curve at half-maximal effect); conditions: HepG2 ARE-bla reporter, beta-lactamase FRET, 16 h; series mostly up to 73.3 µM
Procedure, shortened: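 HepG2 ARE-bla cells; 16 h treatment at 37 C; FRET-based beta-lactamase fluorescence read after 2 h substrate incubation at room temperature.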

[5] = qHTS assay to identify small molecule antagonists of the peroxisome proliferator-activated receptor gamma (PPARg) signaling pathway - cell viability counter screen (AID 743194); conditions: PPARg-bla HEK293H viability, CellTiter-Glo luminescence, 17 h; Potency: co-treated with 50 nM rosiglitazone unless noted; series mostly up to 62.6 µM; also: nearly all actives have a fitted effect of over 55% in size; also: potency is read from the fitted curve at half-maximal effect
Procedure, shortened: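 Cytotoxicity counter screen in PPARg-bla HEK293H cells, same wells as reporter assay. Compounds plus 50 nM rosiglitazone (final) for 17 h at 37 C, then viability read by CellTiter-Glo luminescence.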

[6] = qHTS assay for small molecule agonists of the antioxidant response element (ARE) signaling pathway - cell viability counter screen (AID 743203; calls by dose curve; also: nearly all actives have a fitted effect of over 55% in size; also: potency is read from the fitted curve at half-maximal effect); conditions: ARE-bla HepG2 viability, CellTiter-Glo luminescence, 16 h; series mostly up to 73.3 µM
Procedure, shortened: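 Viability counter screen: CellTiter-Glo luminescence, read after 30 min at room temperature, in ARE-bla HepG2 wells. Compound exposure lasted 16 h at 37C/5% CO2, following a 5 h pre-incubation of the cells after plating.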

[7] = qHTS assay for small molecule activators of the heat shock response signaling pathway - cell viability counter screen (AID 743209); conditions: HSE-bla HeLa viability, CellTiter-Glo luminescence, 5 h; series mostly up to 62.6 µM; also: nearly all actives have a fitted effect of over 50% in size; also: potency is read from the fitted curve at half-maximal effect
Procedure, shortened: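 Cytotoxicity counter screen run in the same wells as the heat-shock bla reporter assay: HeLa HSE-bla cells, 5 h compound exposure at 37 C, viability read by CellTiter-Glo luminescence.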

[8] = qHTS assay for small molecule activators of the heat shock response signaling pathway (AID 743210; active = well fitted activation curve with a large enough effect in the signal ratio in the repeat runs, with a control signal flat, not every such curve was filed as active; the % refers to the signal ratio;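 also: HeLa cells with beta-lactamase reporter driven by heat shock elements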); conditions: HeLa HSE-bla reporter, beta-lactamase ratio, 5 h; series mostly up to 62.6 µM
Procedure, shortened: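 Following overnight attachment, HSE-bla HeLa cells received test compounds for 5 h at 37 C; beta-lactamase activity was then detected via FRET substrate fluorescence.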

[9] = qHTS assay to identify small molecule agonists of the peroxisome proliferator-activated receptor delta (PPARd) signaling pathway - cell viability counter screen (AID 743211); conditions: PPARd-bla HEK293H viability, CellTiter-Glo luminescence, 17 h; series mostly up to 62.6 µM; also: nearly all actives have a fitted effect of over 55% in size; also: potency is read from the fitted curve at half-maximal effect
Procedure, shortened: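 PPARd-bla HEK293H cells (3000/well) were pre-incubated 5 h at 37 C, then exposed to compound for 17 h at 37 C. After 2 h with LiveBLAzer substrate, CellTiter-Glo was added to the same wells; luminescence read after 30 min at room temperature.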

[10] = target: Aryl hydrocarbon receptor (Homo sapiens) (UniProt P35869); experiment: qHTS assay to identify small molecule that activate the aryl hydrocarbon receptor (AhR) signaling pathway (AID 743085); conditions: HepG2 AhR-luc (HG2L7.5c1), luciferase, 24 h; series mostly up to 70.3 µM;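 also: HG2L7.5c1 human HepG2 liver cells with stably integrated DRE-driven firefly reporter; nearly all actives have a fitted effect of over 15% in size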
Procedure, shortened: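 HepG2 cells stably carrying a 20-DRE firefly luciferase reporter (HG2L7.5c1) treated with compound for 24 hr at 37C. Luciferase read by ONE-Glo luminescence, with CellTiter-Fluor viability read first.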

Aryl hydrocarbon receptor (Homo sapiens), sequence (P35869 whole entry, looked up): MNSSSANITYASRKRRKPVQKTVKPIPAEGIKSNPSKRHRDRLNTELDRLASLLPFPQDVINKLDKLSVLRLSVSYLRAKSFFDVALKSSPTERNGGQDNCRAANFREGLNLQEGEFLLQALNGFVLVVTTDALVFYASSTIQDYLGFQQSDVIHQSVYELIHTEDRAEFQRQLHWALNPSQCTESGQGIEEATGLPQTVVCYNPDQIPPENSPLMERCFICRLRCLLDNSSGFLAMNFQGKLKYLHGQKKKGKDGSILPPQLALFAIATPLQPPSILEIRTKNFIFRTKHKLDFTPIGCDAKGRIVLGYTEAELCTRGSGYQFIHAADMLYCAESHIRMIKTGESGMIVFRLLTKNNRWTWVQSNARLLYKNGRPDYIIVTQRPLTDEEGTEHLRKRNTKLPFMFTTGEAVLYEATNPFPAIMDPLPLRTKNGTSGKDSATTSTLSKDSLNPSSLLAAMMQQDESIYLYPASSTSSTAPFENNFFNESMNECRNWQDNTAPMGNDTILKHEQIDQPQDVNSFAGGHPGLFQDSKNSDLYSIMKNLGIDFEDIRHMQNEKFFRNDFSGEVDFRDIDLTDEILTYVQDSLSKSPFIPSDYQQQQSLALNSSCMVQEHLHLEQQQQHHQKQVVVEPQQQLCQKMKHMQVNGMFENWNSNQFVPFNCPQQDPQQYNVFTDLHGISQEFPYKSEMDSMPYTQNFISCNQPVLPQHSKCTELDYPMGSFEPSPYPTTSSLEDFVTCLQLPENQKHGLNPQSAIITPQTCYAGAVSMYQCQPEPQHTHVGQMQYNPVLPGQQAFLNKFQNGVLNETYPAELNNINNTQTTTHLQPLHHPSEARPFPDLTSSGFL
Peroxisome proliferator-activated receptor gamma (Homo sapiens), sequence (P37231 whole entry, looked up): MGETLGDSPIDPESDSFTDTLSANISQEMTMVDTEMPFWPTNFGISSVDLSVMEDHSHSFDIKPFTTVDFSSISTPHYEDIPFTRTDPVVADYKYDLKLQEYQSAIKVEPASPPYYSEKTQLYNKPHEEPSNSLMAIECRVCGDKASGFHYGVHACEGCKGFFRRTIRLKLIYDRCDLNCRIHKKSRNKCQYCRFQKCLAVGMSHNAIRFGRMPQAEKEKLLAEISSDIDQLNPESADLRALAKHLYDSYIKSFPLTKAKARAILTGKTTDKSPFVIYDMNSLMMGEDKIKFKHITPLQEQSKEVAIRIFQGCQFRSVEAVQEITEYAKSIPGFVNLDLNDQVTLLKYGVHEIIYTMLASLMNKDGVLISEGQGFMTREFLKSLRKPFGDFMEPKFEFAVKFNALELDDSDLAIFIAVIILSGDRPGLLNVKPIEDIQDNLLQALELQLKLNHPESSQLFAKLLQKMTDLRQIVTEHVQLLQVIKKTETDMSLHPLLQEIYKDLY

Fc1ccc(Oc2ccnc3cc(Cl)cc(Cl)c23)cc1
Potency [1]: inactive | Potency [2]: 43.6 µM (active) | Potency [3]: inactive | Potency [4]: 12.2 µM (active)

c1ccc(Nc2ccc3ccccc3c2)cc1
Potency [1]: inactive | Potency [2]: inactive | Potency [5]: inactive | Potency [6]: inactive | Potency [7]: inactive and 54.9 µM (active) | Potency [8]: inactive | Potency [9]: inactive

Cn1cc(C2=C(c3cn(C4CCN(Cc5ccccn5)CC4)c4ccccc34)C(=O)NC2=O)c2ccccc21
Potency [1]: inactive | Potency [6]: inactive | Potency [7]: inactive | Potency [9]: inactive

Nc1ccc(Cc2ccc(N)c(Cl)c2)cc1Cl
Potency [1]: inactive | Potency [2]: inactive

O=c1[nH]c2ccccc2n1CCCN1CCC(n2c(=O)[nH]c3cc(Cl)ccc32)CC1
Potency [5]: inactive | Potency [4]: inactive | Potency [6]: inactive | Potency [7]: inactive | Potency [8]: inactive

O=C(O)C1C2CCC(O2)C1C(=O)O (stereo unspecified)
Potency [1]: inactive | Potency [5]: inactive | Potency [6]: inactive | Potency [7]: inactive | Potency [8]: inactive | Potency [9]: inactive

Oc1ccc2ccc3cccc4ccc1c2c34
Potency [1]: inactive | Potency [7]: inactive

CCOCCOC(C)=O
Potency [1]: inactive | Potency [5]: inactive | Potency [6]: inactive | Potency [8]: inactive | Potency [9]: inactive

CC(c1ccc(O)cc1)c1ccc(O)cc1
Potency [1]: inactive | Potency [2]: inactive | Potency [3]: 36.5 µM (active) | Potency [4]: 25.6 µM (active) | Potency [6]: inactive | Potency [8]: inactive | Potency [9]: inactive

O=c1c(C2CC(c3ccc(-c4ccc(Br)cc4)cc3)Cc3ccccc32)c(O)sc2ccccc12 (stereo unspecified)
Potency [5]: 13.3 µM (active) | Potency [6]: 33.5 µM (active)

CCOc1cc(C(C)(C)C)ccc1C1COC(c2c(F)cccc2F)=N1 (stereo unspecified)
Potency [1]: inactive | Potency [2]: inactive | Potency [5]: 11.8 µM (active) | Potency [4]: 5.88 µM (active) | Potency [7]: inactive | Potency [9]: 29.7 µM (active)

Clc1ccc(CO/N=C(\Cn2ccnc2)c2ccc(Cl)cc2Cl)c(Cl)c1
Potency [1]: inactive | Potency [2]: inactive | Potency [7]: 23.7 µM (active) | Potency [9]: inactive

BrC(Br)C(Br)(Br)Br
Potency [1]: inactive | Potency [2]: inactive | Potency [6]: 54.8 µM (active) | Potency [7]: inactive | Potency [9]: 49.3 µM (active)

Cc1c(Cl)c(=O)oc2cc(OP(=O)(OCCCl)OCCCl)ccc12
Potency [1]: inactive | Potency [2]: inactive | Potency [3]: inactive | Potency [5]: inactive | Potency [4]: inactive | Potency [6]: inactive | Potency [7]: inactive | Potency [8]: inactive

COP(=S)(OC)Oc1cc(Cl)c(Br)cc1Cl
Potency [2]: inactive | Potency [3]: 43.6 µM (active) | Potency [5]: 34.7 µM (active) | Potency [8]: inactive

CC(=O)/C=C/c1ccc2c(c1)OCO2
Potency [1]: inactive | Potency [2]: inactive | Potency [3]: 12.4 µM (active) | Potency [6]: inactive

COc1ccc(N)cc1N
Potency [1]: 63.1 µM (active) and inactive | Potency [5]: 21 µM (active) | Potency [6]: 19.9 µM (active) and 29.4 µM (active) | Potency [7]: 8.01 µM (active)

O=C(CCCN1CCC2(CC1)C(=O)NCN2c1ccccc1)c1ccc(F)cc1
Potency [2]: inactive | Potency [4]: 2.98 µM (active) | Potency [7]: inactive | Potency [8]: inactive | Potency [9]: inactive

ClC1=C(Cl)C2(Cl)C3C(Cl)C(Cl)CC3C1(Cl)C2(Cl)Cl (stereo unspecified)
Potency [1]: inactive | Potency [5]: 24.5 µM (active) | Potency [6]: 61.1 µM (active) | Potency [7]: 21.8 µM (active) and 38.9 µM (active)

Clc1ccc(CCC(Cn2ccnc2)Sc2c(Cl)cccc2Cl)cc1 (stereo unspecified)
Potency [1]: inactive | Potency [9]: 29.8 µM (active)

CCCCCCCCCCCCCCCC[n+]1ccccc1
Potency [10]: inactive | Potency [6]: 26.9 µM (active) [middle of 4 runs] | Potency [7]: 28.8 µM (active) and 24.5 µM (active) and 48.3 µM (active) | Potency [9]: 23.7 µM (active) [middle of 4 runs]

CC1(C)C(/C=C(\Cl)C(F)(F)F)C1C(=O)OC(C#N)c1cccc(Oc2ccccc2)c1 (stereo unspecified)
Potency [1]: inactive | Potency [5]: inactive | Potency [4]: inactive | Potency [6]: inactive | Potency [9]: inactive

CCCN(CCC)c1c([N+](=O)[O-])cc(S(N)(=O)=O)cc1[N+](=O)[O-]
Potency [1]: 44.4 µM (active) | Potency [3]: 37 µM (active) | Potency [5]: 58.6 µM (active) | Potency [6]: 29.1 µM (active)

C=CCC1=C(C)C(OC(=O)C2C(C=C(C)C)C2(C)C)CC1=O (stereo unspecified)
Potency [5]: 58.3 µM (active) | Potency [6]: 51.5 µM (active)

CC(C)CC(C)Nc1ccc(Nc2ccccc2)cc1 (stereo unspecified)
Potency [1]: 67.4 µM (active) | Potency [5]: 42.9 µM (active) | Potency [7]: 54 µM (active)

Nc1ccccc1C(=O)Oc1ccc2ccccc2c1
Potency [1]: inactive | Potency [2]: inactive | Potency [5]: inactive | Potency [4]: 21.7 µM (active) | Potency [6]: inactive | Potency [9]: inactive

Oc1ccc(C(=C(Cl)Cl)c2ccc(O)cc2)cc1
Potency [1]: inactive | Potency [3]: 17.3 µM (active) | Potency [4]: 24.3 µM (active) | Potency [7]: inactive

Cc1ccc(OP(=O)(Oc2ccccc2)Oc2ccccc2)cc1
Potency [1]: inactive | Potency [2]: inactive | Potency [5]: inactive | Potency [6]: inactive | Potency [7]: inactive | Potency [8]: inactive | Potency [9]: inactive

Oc1c(Br)c(Br)c(Br)c(Br)c1Br
Potency [1]: inactive | Potency [5]: 49.3 µM (active) | Potency [6]: 24.5 µM (active) | Potency [7]: inactive

CCCCCCCCCCCCCCCCCCn1cc[n+](C)c1
Potency [10]: inactive | Potency [6]: 15.3 µM (active) | Potency [7]: 43.4 µM (active) | Potency [9]: 10.9 µM (active)

O=C(CCl)Nc1ccccc1
Potency [1]: 61.1 µM (active) | Potency [5]: 15.5 µM (active) | Potency [4]: 4.33 µM (active) | Potency [7]: 43.6 µM (active) | Potency [9]: 49 µM (active)

OC(c1ccc(Cl)cc1)(c1ccc(Cl)cc1)C(Cl)(Cl)Cl
Potency [1]: inactive | Potency [5]: 15.5 µM (active) | Potency [6]: 43.3 µM (active)
